Experiment [1] can be described thus: NCI Yeast Anticancer Drug Screen. Data for the rad50 strain (AID 155).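 Note: 0% = growth of vehicle-only cultures of the same strain.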 Particulars: S. cerevisiae rad50 strain growth inhibition, stronger effect = higher value. Put shortly:
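Readout: growth inhibition relative to vehicle-treated cultures. Compound exposure was carried out in a genetically defined yeast strain deficient in DNA damage repair.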

The nature of experiment [2]: NCI Yeast Anticancer Drug Screen. Data for the mec2-1 strain (AID 157). Particulars: S. cerevisiae mec2-1 strain, stronger effect = higher value. The gist of the method: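 Cells of the genetically defined mec2-1 yeast strain are incubated with test compound. Inhibition of growth is calculated against vehicle-treated controls.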
A short description of experiment [3]: NCI Yeast Anticancer Drug Screen. Data for the sgs1 mgt1 strain (AID 161).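 Note: 0% = growth of cultures given vehicle only.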 Conditions: S. cerevisiae sgs1 mgt1 strain, stronger effect = higher value. Put shortly: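 Mutant yeast exposed to compound; growth scored against vehicle-only wells.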
The nature of experiment [4]: NCI Yeast Anticancer Drug Screen. Data for the cln2 rad14 strain (AID 165).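 Note: 0% = growth equal to vehicle treated cultures.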 Particulars: S. cerevisiae cln2 rad14 strain, stronger effect = higher value. The gist of the method: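 The screen exposed genetically defined yeast (cln2 rad14) to test compounds and scored growth inhibition relative to vehicle-treated controls.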
Experiment [5] can be described thus: NCI Yeast Anticancer Drug Screen. Data for the bub3 strain (AID 167). Conditions: S. cerevisiae bub3 mutant strain, stronger effect = higher value. Put shortly: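 Readout: yeast growth inhibition, expressed relative to vehicle-only wells. The test organism is a mutant strain from a panel with lesions in DNA repair or checkpoint genes.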
Experiment [6] is described as follows: NCI Yeast Anticancer Drug Screen. Data for the mlh1 rad18 strain (AID 175). Particulars: S. cerevisiae mlh1 rad18 strain growth inhibition, stronger effect = higher value. Put shortly:
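Compound-treated yeast growth, normalised to vehicle controls. Strain bears defined DNA repair mutations.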

The mark [7] stands for this setting: at 5.0 µM (retest, dose inferred, filed as 0.5).
Where [8] appears, read: at 50.0 µM (retest, dose inferred, filed as 5.0).

Where “and” joins values, the source holds several entries; their conditions need not be identical. Identical values can stand only once. The panel holds about 79,000 compounds, 15% with a hit somewhere; the sample as a whole holds those more often. The source holds several records for some structures; these can differ, active in one and inactive in another. Calls of active or inactive are those of the source. Cut-off read from the data, not from the text of the source: active = growth inhibition above about 70%; inactive = the rest.

`Oc1cc[c]([Hg][Cl])cc1`: the growth inhibition in experiment [1] (setting [7]) is 99% (active); in experiment [1] (setting [8]), 99% (active); in experiment [1] (at 50.0 µM), 99.5% (active) and 100% (active); in experiment [2] (setting [7]), 100% (active); in experiment [2] (setting [8]) it was 100% (active); in experiment [2] (at 50.0 µM), 99.5% (active) and 99.7% (active). Further, the growth inhibition in experiment [3] (setting [7]) is 100% (active); in experiment [3] (setting [8]), 99% (active) and 100% (active); in experiment [3] (at 50.0 µM) it was 99.1% (active) and 100% (active); in experiment [4] (setting [7]) it was 99% (active); in experiment [4] (setting [8]), 99% (active); in experiment [4] (at 50.0 µM) it was 98.2% (active) and 99.5% (active). Further, the growth inhibition in experiment [5] (setting [7]) was 99% (active) and 100% (active); in experiment [5] (setting [8]), 99% (active) and 100% (active); in experiment [5] (at 50.0 µM) it was 99.6% (active) and 99.7% (active); in experiment [6] (setting [7]), 99% (active); in experiment [6] (setting [8]), 99% (active); in experiment [6] (at 50.0 µM), 99.2% (active) and 99.3% (active).
Turning to `[Br][Cd][Br].c1ccc([PH+](c2ccccc2)c2ccccc2)cc1.c1ccc([PH+](c2ccccc2)c2ccccc2)cc1`, the growth inhibition in experiment [1] (setting [7]) is 29% (inactive); in experiment [1] (setting [8]), 95% (active); in experiment [1] (at 50.0 µM), 97.5% (active); in experiment [2] (setting [7]), 20% (inactive); in experiment [2] (setting [8]), 84% (active); in experiment [2] (at 50.0 µM), 89.5% (active). The growth inhibition was 18% (inactive) in experiment [3] (setting [7]); 55% (inactive) in experiment [3] (setting [8]); 94.9% (active) in experiment [3] (at 50.0 µM); 4% (inactive) in experiment [4] (setting [7]); 89% (active) in experiment [4] (setting [8]); 92.4% (active) in experiment [4] (at 50.0 µM). Also, the growth inhibition in experiment [5] (setting [7]) was 21% (inactive); in experiment [5] (setting [8]), 93% (active); in experiment [5] (at 50.0 µM) it was 92.5% (active); in experiment [6] (setting [7]) it was 18% (inactive); in experiment [6] (setting [8]) it was 92% (active); in experiment [6] (at 50.0 µM), 94.7% (active).
As to `C[n+]1c(/C=C/c2ccc(O)c3ncccc23)[se]c2ccccc21`, the growth inhibition is 22% (inactive) in experiment [1] (setting [7]); 93% (active) in experiment [1] (setting [8]); 93.4% (active) in experiment [1] (at 50.0 µM); 2% (inactive) in experiment [2] (setting [7]); 90% (active) in experiment [2] (setting [8]); 93.5% (active) in experiment [2] (at 50.0 µM). Further, the growth inhibition in experiment [3] (setting [7]) is 24% (inactive); in experiment [3] (setting [8]), 91% (active); in experiment [3] (at 50.0 µM), 92.3% (active); in experiment [4] (setting [7]) it was 11% (inactive); in experiment [4] (setting [8]) it was 88% (active); in experiment [4] (at 50.0 µM) it was 92% (active). Besides, the growth inhibition in experiment [5] (setting [7]) was 2% (inactive); in experiment [5] (setting [8]), 91% (active); in experiment [5] (at 50.0 µM), 93% (active); in experiment [6] (setting [7]) it was 43% (inactive); in experiment [6] (setting [8]), 90% (active); in experiment [6] (at 50.0 µM), 93.4% (active).
Turning to `CN(C)CC1CCCCC1=O` (configuration not stated), the growth inhibition was -169% (inactive) in experiment [1] (setting [7]); 36% (inactive) in experiment [1] (setting [8]); 73.7% (active) and 1.45% (inactive) and -1.35% (inactive) in experiment [1] (at 50.0 µM); -52% (inactive) in experiment [2] (setting [7]); -24% (inactive) in experiment [2] (setting [8]); 56.2% (inactive) and -13.8% (inactive) and -15.9% (inactive) in experiment [2] (at 50.0 µM). Besides, the growth inhibition in experiment [3] (setting [7]) is -67% (inactive); in experiment [3] (setting [8]) it was -6% (inactive); in experiment [3] (at 50.0 µM), 47.4% (inactive) and -15.4% (inactive) and -9.6% (inactive); in experiment [4] (setting [7]), -77% (inactive); in experiment [4] (setting [8]), 3% (inactive); in experiment [4] (at 50.0 µM) it was 59.5% (inactive) and 8.3% (inactive) and 0.7% (inactive). Further, the growth inhibition is -69% (inactive) in experiment [5] (setting [7]); -26% (inactive) in experiment [5] (setting [8]); 35% (inactive) and -23.4% (inactive) and -3.6% (inactive) in experiment [5] (at 50.0 µM); -131% (inactive) in experiment [6] (setting [7]); -38% (inactive) in experiment [6] (setting [8]); 71.9% (active) and 18.1% (inactive) and 5.25% (inactive) in experiment [6] (at 50.0 µM).
For the molecule `COC12[C@@H]3N[C@@H]3CN1C1=C(C(=O)C(NCCSSCCNC3=C(C)C(=O)C4=C(C3=O)C(COC(N)=O)[C@]3(OC)C5N[C@@H]5CN43)=C(C)C1=O)[C@@H]2COC(N)=O` (some centres not stated), the growth inhibition in experiment [1] (setting [7]) is 35% (inactive); in experiment [1] (setting [8]), 73% (active); in experiment [1] (at 50.0 µM) it was 63.1% (inactive); in experiment [2] (setting [7]), 18% (inactive); in experiment [2] (setting [8]), 82% (active); in experiment [2] (at 50.0 µM), 49% (inactive). In addition, the growth inhibition is 41% (inactive) in experiment [3] (setting [7]); 74% (active) in experiment [3] (setting [8]); 3.55% (inactive) in experiment [3] (at 50.0 µM); 19% (inactive) in experiment [4] (setting [7]); 53% (inactive) in experiment [4] (setting [8]); 39.4% (inactive) in experiment [4] (at 50.0 µM). Further, the growth inhibition in experiment [5] (setting [7]) is 17% (inactive); in experiment [5] (setting [8]), 52% (inactive); in experiment [5] (at 50.0 µM), -8.85% (inactive); in experiment [6] (setting [7]), 54% (inactive); in experiment [6] (setting [8]) it was 93% (active); in experiment [6] (at 50.0 µM) it was 79% (active).
Take `CCOP(=O)(OCC)Oc1ccc([N+](=O)[O-])cc1`: the growth inhibition was 8% (inactive) in experiment [1] (setting [7]); -5% (inactive) in experiment [1] (setting [8]); 0.55% (inactive) in experiment [1] (at 50.0 µM); -10% (inactive) in experiment [2] (setting [7]); -13% (inactive) in experiment [2] (setting [8]); 2.65% (inactive) in experiment [2] (at 50.0 µM). The growth inhibition in experiment [3] (setting [7]) is 12% (inactive); in experiment [3] (setting [8]), 16% (inactive); in experiment [3] (at 50.0 µM), -7% (inactive); in experiment [4] (setting [7]) it was 6% (inactive); in experiment [4] (setting [8]), 7% (inactive); in experiment [4] (at 50.0 µM), 38.7% (inactive). The growth inhibition in experiment [5] (setting [7]) is -4% (inactive); in experiment [5] (setting [8]) it was 14% (inactive); in experiment [5] (at 50.0 µM), 9.8% (inactive); in experiment [6] (setting [7]), 13% (inactive); in experiment [6] (setting [8]) it was 4% (inactive); in experiment [6] (at 50.0 µM) it was 3.55% (inactive).
Take `CCC[CH2][Sn]1([CH2]CCC)[O]C(=O)C(C(C)C)N=Cc2ccccc2[O]1` (configuration not stated): the growth inhibition in experiment [1] (setting [7]) was 15% (inactive); in experiment [1] (setting [8]), 15% (inactive); in experiment [1] (at 50.0 µM), 89.8% (active); in experiment [2] (setting [7]), 17% (inactive); in experiment [2] (setting [8]), 17% (inactive); in experiment [2] (at 50.0 µM), 93% (active). Further, the growth inhibition in experiment [3] (setting [7]) is 12% (inactive); in experiment [3] (setting [8]), 12% (inactive); in experiment [3] (at 50.0 µM), 90.8% (active); in experiment [4] (setting [7]), 7% (inactive); in experiment [4] (setting [8]) it was 7% (inactive); in experiment [4] (at 50.0 µM), 91.6% (active). Also, the growth inhibition in experiment [5] (setting [7]) is -4% (inactive); in experiment [5] (setting [8]), -4% (inactive); in experiment [5] (at 50.0 µM) it was 90.8% (active); in experiment [6] (setting [7]), -2% (inactive); in experiment [6] (setting [8]), -2% (inactive); in experiment [6] (at 50.0 µM) it was 88.5% (active).
Turning to `CC(O[Si](c1ccccc1)(c1ccccc1)C(C)(C)C)[C@H](NC(=O)OC(C)(C)C)C(=O)O` (some centres not stated), the growth inhibition was -13% (inactive) in experiment [1] (setting [7]); 58% (inactive) in experiment [1] (setting [8]); 86% (active) in experiment [1] (at 50.0 µM); -4% (inactive) in experiment [2] (setting [7]); 97% (active) in experiment [2] (setting [8]); 86.3% (active) in experiment [2] (at 50.0 µM). Also, the growth inhibition in experiment [3] (setting [7]) was 13% (inactive); in experiment [3] (setting [8]) it was 47% (inactive); in experiment [3] (at 50.0 µM), 88% (active); in experiment [4] (setting [7]), -15% (inactive); in experiment [4] (setting [8]), 98% (active); in experiment [4] (at 50.0 µM), 89.6% (active). The growth inhibition was -9% (inactive) in experiment [5] (setting [7]); 95% (active) in experiment [5] (setting [8]); 55.5% (inactive) in experiment [5] (at 50.0 µM); 1% (inactive) in experiment [6] (setting [7]); 68% (inactive) in experiment [6] (setting [8]); 92.9% (active) in experiment [6] (at 50.0 µM).
Take `Clc1c(CI)ccc(CI)c1Cl`: the growth inhibition is 22% (inactive) in experiment [1] (setting [7]); 79% (active) in experiment [1] (setting [8]); 98.7% (active) in experiment [1] (at 50.0 µM); 60% (inactive) in experiment [2] (setting [7]); 90% (active) in experiment [2] (setting [8]); 97.2% (active) in experiment [2] (at 50.0 µM). Also, the growth inhibition was 17% (inactive) in experiment [3] (setting [7]); 74% (active) in experiment [3] (setting [8]); 98.7% (active) in experiment [3] (at 50.0 µM); 34% (inactive) in experiment [4] (setting [7]); 85% (active) in experiment [4] (setting [8]); 54.3% (inactive) in experiment [4] (at 50.0 µM). Moreover, the growth inhibition in experiment [5] (setting [7]) is 62% (inactive); in experiment [5] (setting [8]) it was 89% (active); in experiment [5] (at 50.0 µM), 87.2% (active); in experiment [6] (setting [7]), 82% (active); in experiment [6] (setting [8]) it was 96% (active); in experiment [6] (at 50.0 µM) it was 97.5% (active).

For the origin of these results see PubChem BioAssay (NCI).
